Source: PubChem
In the library only some 3.5% were active in any assay of this set; here they are far more common.
TEAD-YAP block: TEAD-YAP interaction inhibition, primary screen, TEAD-YAP interaction inhibitor project, luminescence, HEK-TIYL cells; AID 1259422, 2018; TEAD-Gal4/YAP UAS-luciferase luminescence; inhibition, % at 9.12 µM; 640,000 tested, 1.4% active; in the data active = inhibition above about 32%;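 also: 0% = median of test compound wells and 100% = reference inhibitor wells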
MITF inh: MITF inhibitors, primary screen, biochemical, AlphaScreen, human. Microphthalmia-associated transcription factor (Homo sapiens), O75030. AlphaScreen MITF homodimerization, bead proximity signal. inhibition, % at 2.6 µM. 650,000 tested, 0.91% active; in the data active = inhibition above about 50%;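 also: 0% = vehicle wells with protein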
GPR151 ag: activators of human GPR151, primary screen, cell-based, PathHunter beta-arrestin, luminescence; G-protein coupled receptor 151 (Homo sapiens), Q8TDV0; PathHunter beta-arrestin GPR151 cells; activation, % at 11.2 µM; 650,000 tested, 1% active; AID 1508602, 2020; in the data active = activation above about 4.9%;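 also: 0% = median of compound wells and 100% = cells with positive control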
FBW7 activator: FBW7 E3 ligase activators, primary screen, biochemical, AlphaScreen, human; F-box/WD repeat-containing protein 7 (Homo sapiens), Q969H0; AlphaScreen FBW7–phospho-cyclin E peptide binding, activator screen; normalized activity (activation), % at 26.1 µM; 650,000 tested, 0.13% active; AID 1259310, 2017; in the data active = normalized activity above about 1.9%;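 also: purified mutant Fbw7 with reduced substrate affinity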
GPR151 conf act: GPR151 activators, triplicate retest, confirmation, cell-based, PathHunter beta-arrestin, luminescence; shares compounds with GPR151 ag; GPR151 PathHunter beta-arrestin cells, 90 min; % of EA-reagent control over plate median; activation, % at 11.2 µM; 6,700 tested, under 10 active; AID 1508609, 2020;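 active = mean percent activation across replicates above the confirmation screen cutoff of 4.91%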
GPR119 counter: GPR119 activators in beta-arrestin cells, counter-screen for GPR151 activator project, cell-based, PathHunter beta-arrestin, luminescence, triplicate. shares compounds with GPR151 ag. 90 min; 0 = compound-well median, 100 = enzyme-acceptor control. activation, % at 11.2 µM. 6,700 tested, 0.3% active;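 active = mean percent activation in the counterscreen above 29.09%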;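 also: counterscreen on off-target GPR119 to flag nonselective hits from the GPR151 activator screen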
Target sequence (Q8TDV5 whole entry, looked up): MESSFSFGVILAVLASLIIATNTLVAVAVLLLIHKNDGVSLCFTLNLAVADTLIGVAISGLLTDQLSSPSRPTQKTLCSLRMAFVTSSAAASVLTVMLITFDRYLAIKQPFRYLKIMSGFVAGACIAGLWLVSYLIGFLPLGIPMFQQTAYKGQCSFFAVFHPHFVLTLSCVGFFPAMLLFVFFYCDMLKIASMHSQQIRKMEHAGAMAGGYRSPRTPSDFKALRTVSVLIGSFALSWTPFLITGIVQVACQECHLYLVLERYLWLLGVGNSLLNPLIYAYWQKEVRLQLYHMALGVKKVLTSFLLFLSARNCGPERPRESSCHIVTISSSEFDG
Numbers without * were called inactive; . = no result shown.

SMILES	TEAD-YAP block	MITF inh	GPR151 ag	FBW7 activator	GPR151 conf act	GPR119 counter
CCNC(=O)/C(=C/c1ccccc1)NC(=O)c1ccccc1	8	-4	2	0	.	.
Cc1ccc(C)c2sc(N3CCN(C(=O)C4CCCN4S(=O)(=O)c4cccs4)CC3)nc12 (stereo not drawn)	7	10	2	0	.	.
CC1(C)CC2(CCO1)OC(=O)CC2C(=O)NCc1ccccc1 (stereo not drawn)	-5	-10	5.6*	0	0	6
CCOc1ccccc1Nc1ccc(C(=O)N2CCCC2)cn1	8	13	8.7*	0	0	4
CC(=O)c1cccc(-c2cnn3c(NCc4ccco4)ccnc23)c1	-44	20	1	0	.	.
Cc1noc(C)c1-c1nc2ncnc(NC3CC3)c2[nH]1	-14	4	5.5*	0	0	-4
O=C(CN1C(=O)/C(=C/c2ccccc2)Sc2ccccc21)NCc1ccc2c(c1)OCO2	-1	-2	9.0*	0	0	-1
CCCCC[C@H](O)/C=C/C1=C(C/C=C\CCCC(=O)O)C(=O)CC1	.	-5	9.3*	.	0	-9
COc1ccc(CCn2c(C)cc(C(=O)CSc3nnc(C)s3)c2C)cc1	4	-2	0	0	.	.
CN(CC(=O)NCc1cccnc1)c1nnc(N2CCCC2=O)s1	3	10	5.2*	0	0	4
O=S(=O)(Nc1nnc(-c2ccc(Cl)cc2)o1)c1ccc2c(c1)OCCO2	-2	10	-1	0	.	.
O=C(Cc1ccc(F)cc1)Nc1nc2c(s1)CCCC2	-28	-7	0	0	.	.
Cc1ccc2nc(/C(C#N)=C\c3ccccc3OCC#N)[nH]c2c1	-28	10	5.1*	0	2	7
Cc1cc(NS(=O)(=O)c2ccc3c(c2)OCCN3C)ccc1Br	5	4	9.0*	0	0	-8
O=C(NC1CCCCCC1)c1ccc(N2CCCC2=O)cc1	-22	7	-3	0	.	.
COc1ccc(Br)cc1C(=O)Nc1cc(Cl)ccc1C(=O)O	-10	-16	8.4*	0	1	3
O=C(c1nc2ccc(Cl)cn2c1CNCCCn1ccnc1)N1CCc2ccccc2C1	-6	-4	0	0	.	.
CCN(CC)C(=O)C1CCCN(c2nccc(NCCOc3ccccc3)n2)C1 (stereo not drawn)	6	13	1	0	.	.
CC(C)C(=O)NC(C)c1nnc2n1CCN(Cc1ccco1)CC2 (stereo not drawn)	-7	-24	12*	0	0	9
COC(=O)c1ccc(SCC(=O)NCc2ccccc2)c([N+](=O)[O-])c1	6	2	7.4*	0	0	-6
Cc1ccc2c(CC(=O)OCN3C(=O)c4ccccc4C3=O)coc2c1	4	2	2	0	.	.
O=C1C2C(c3ccc(F)cc3)OC3(C(=O)c4ccccc4C3=O)C2C(=O)N1Cc1ccccc1 (stereo not drawn)	14	10	5.6*	0	0	5
CCOC(=O)c1c(NC(=O)COc2ccc(C)cc2)sc2c1CCCC2	-6	-7	5.1*	0	0	14
Cc1cc(=O)[nH]c2nnc(SCC(=O)N3CCCCCC3)n12	4	-4	6.1*	0	0	0
O=C(NC1CCCCC1)c1c(O)c2c([nH]c1=O)CCCC2	-4	0	0	0	.	.
SMILES	TEAD-YAP block	MITF inh	GPR151 ag	FBW7 activator	GPR151 conf act	GPR119 counter
O=C(/C=C/c1ccccc1)NCCOC(=O)Nc1ccccc1	-1	11	9.8*	1	1	5
COc1ccc(CN2CCN(C(=O)c3ccco3)CC2)cc1	-4	39	1	0	.	.
Cc1nc(NC(=O)/C=C/c2ccccc2)sc1C(=O)Nc1cccnc1	12	-7	9.1*	0	0	-5
Cc1cc(CC(=N)N)c(C)cc1CC(=N)N	-5	6	5.4*	0	-1	-12
COc1cccc(-n2c(-c3ccccc3)nc(=S)c3c2CC(C)(C)OC3)c1	0	-14	-2	0	.	.
COc1ccc(CNC(=O)C2CCN(c3nc4ccccc4n4cccc34)CC2)cc1	-6	-13	7.5*	0	-1	-1
O=C(NCC(c1ccco1)N1CCc2ccccc21)c1ccc(F)c(F)c1 (stereo not drawn)	12	3	0	0	.	.
COc1cc2cc(CN(Cc3ccc(C)cc3)C(C)=O)c(=O)[nH]c2cc1OC	-5	9	0	0	.	.
CCOc1ccc(NC(=O)C/C(C)=N/NC(=O)c2cccc(C)c2O)cc1	-11	5	0	0	.	.
O=C(/C=C\Nc1ccc2c(c1)OCO2)c1cccc2ccccc12	-49	1	2	0	.	.
CC(C)n1c(C(F)(F)F)nc2ccccc21	6	10	5.2*	0	2	9
O=C1NC(CC(=O)N2CCC(C(=O)c3nc4ccccc4s3)CC2)c2ccccc21 (stereo not drawn)	6	9	5.1*	1	-1	-7
O=C(CSc1nc2ccsc2c(=O)n1NC(=O)c1ccccc1)c1ccc(Br)cc1	-20	-15	-1	0	.	.
CCNC(=S)N1CCN(c2ccccc2OC)CC1	1	-9	1	0	.	.
CC1=C(C(=O)Nc2nc3ccccc3s2)C(c2ccc(C)cc2)C2=C(CC(C)(C)CC2=O)N1 (stereo not drawn)	15	-4	6.5*	0	1	18
CC12COC3(C(=O)Nc4ccccc4)CC1CCC32C (stereo not drawn)	0	8	-1	0	.	.
CC(C)N(CCNc1nc(NCCN2CCOCC2)nc2c1ncn2Cc1ccc(C(F)(F)F)cc1)C(C)C	-1	0	6.4*	0	0	-3
CC(C)n1c(Nc2ccc3ncccc3c2)nc2c(NCCc3ccc(O)cc3)ncnc21	-1	0	5.1*	0	0	-5
C=CCOc1ccccc1CN1CCc2nnc(CNC(=O)C3CCCN(C)C3)n2CC1 (stereo not drawn)	1	10	-1	0	.	.
CCCCC[C@H](O)/C=C/[C@H]1C=CC(=O)[C@H]1C/C=C\CCCC(=O)O	.	2	5.8*	.	1	9
Cc1cccc2c1[nH]c1nc(N/N=C\c3ccccc3O)nnc12	-5	12	5.0*	0	1	3
c1ccc(-c2cc(N3CCCC3)nc3cc4c(cc23)OCCO4)cc1	5	5	0	0	.	.
